Test systems include NCI-H23 lung; NCI-H226 lung; NCI-H322M lung; HOP-62 NSCLC; NCI-H460 lung; HOP-92 NSCLC; 786-0 renal; COLO 205 colon; DU-145 prostate; K-562 leukemia; MALME-3M melanoma; MDA-MB-231 breast; RXF 393 renal; SF-268 CNS; SF-295 CNS; SF-539 CNS; M14 melanoma; A549/ATCC NSCLC; UACC-257 melanoma.
What all share (test): NCI-60 one-dose screen, 48 h (100 = growth as untreated, 0 = no growth, -100 = all killed)
What all share (settings): 10 µM unless noted

About 83,000 compounds went through this panel and 20% of them were active in at least one assay; those are over-represented in the sample as a whole.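 Values shown are percent growth following 48 h exposure of cells in 96-well plates to a single concentration of compound; below 10 was considered active.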 Values without a mark were called inactive. Activity calls are given as the source filed them.

As for `COc1ccc(/C=N/NC(N)=S)c(OC)n1`, the growth with NCI-H23 lung is 108%; in the experiment with NCI-H226 lung, 85.7%; with NCI-H322M lung, 104%; with HOP-62 NSCLC, 116%; in the experiment with NCI-H460 lung, 106%; in the experiment on HOP-92 NSCLC it was 113%. The growth with 786-0 renal was 104%; in the experiment with COLO 205 colon it was 111%; with DU-145 prostate it was 113%; with K-562 leukemia it was 89.5%; in the experiment on MALME-3M melanoma, 103%; in the experiment with MDA-MB-231 breast, 110%. Also, the growth was 94.4% in the experiment with RXF 393 renal; 109% in the experiment on SF-268 CNS; 106% in the experiment on SF-295 CNS; 100% in the experiment on SF-539 CNS; 104% with M14 melanoma.
Consider `Cc1cccc2nc3ccccc3c(Nc3ccc(NS(C)(=O)=O)cc3)c12`, for which the growth with NCI-H23 lung was 57.8%; in the experiment with NCI-H226 lung it was 5.12% (active); in the experiment with NCI-H322M lung, 92.8%; in the experiment on HOP-62 NSCLC it was 35.2%; in the experiment with NCI-H460 lung, 10.1%; with HOP-92 NSCLC, -3.43% (active). In addition, the growth was 38.2% in the experiment on 786-0 renal; 51.1% in the experiment with COLO 205 colon; 23.1% with DU-145 prostate; 35.1% in the experiment with K-562 leukemia; 40.4% in the experiment with MALME-3M melanoma; 72.9% in the experiment on MDA-MB-231 breast. Besides, the growth in the experiment on RXF 393 renal is 55.4%; in the experiment with SF-268 CNS, 57.9%; in the experiment on SF-295 CNS, 21.6%; in the experiment with SF-539 CNS, 39.6%; in the experiment with M14 melanoma, 70.7%.
As to `N/C(=N\O)c1ncc(-c2ccc(C(F)(F)F)cc2)c(NC2CCCCCC2)n1`, the growth is -78.9% [100 µM] (active) with NCI-H23 lung; -42.4% [100 µM] (active) in the experiment on NCI-H226 lung; -95.8% [100 µM] (active) in the experiment on NCI-H322M lung; -74.2% [100 µM] (active) with HOP-62 NSCLC; -64.8% [100 µM] (active) in the experiment with NCI-H460 lung; -89.5% [100 µM] (active) with HOP-92 NSCLC. The growth in the experiment with 786-0 renal was -91.5% [100 µM] (active); in the experiment with COLO 205 colon, -58.2% [100 µM] (active); in the experiment with DU-145 prostate, -96.1% [100 µM] (active); in the experiment on K-562 leukemia, -60.4% [100 µM] (active); in the experiment on MALME-3M melanoma, -92.6% [100 µM] (active); in the experiment with MDA-MB-231 breast, -66.3% [100 µM] (active). Further, the growth with RXF 393 renal was -67% [100 µM] (active); with SF-268 CNS, -89.4% [100 µM] (active); in the experiment with SF-295 CNS, -94.7% [100 µM] (active); with M14 melanoma, -91.9% [100 µM] (active).
As for `O=C(c1ccc(OCCN2CCCCC2)cc1)c1c(-c2ccc(O)cc2)sc2cc(O)ccc12`, the growth in the experiment with NCI-H23 lung was 82.5%; in the experiment with NCI-H226 lung, 92.3%; with NCI-H322M lung, 114%; in the experiment with HOP-62 NSCLC, 89.2%; in the experiment on NCI-H460 lung, 93.5%; in the experiment on HOP-92 NSCLC, 66.7%. Further, the growth in the experiment with A549/ATCC NSCLC is 91.6%; in the experiment with 786-0 renal it was 74.7%; in the experiment on MALME-3M melanoma, 99.4%; in the experiment on MDA-MB-231 breast, 72.2%; with RXF 393 renal, 70.2%; in the experiment on SF-268 CNS, 84.3%. Further, the growth was 106% in the experiment with SF-295 CNS, 98.6% with SF-539 CNS, 92.8% with UACC-257 melanoma and 93.3% with M14 melanoma.
As to `O=P(O)(O)C(O)(Cc1cccnc1)P(=O)(O)O`, the growth was 93.1% with NCI-H23 lung; 111% with NCI-H226 lung; 107% with NCI-H322M lung; 94.3% in the experiment on HOP-62 NSCLC; 111% in the experiment on NCI-H460 lung; 114% with HOP-92 NSCLC. For the same compound, the growth in the experiment with A549/ATCC NSCLC is 98.8%; in the experiment with 786-0 renal, 108%; in the experiment with MALME-3M melanoma, 113%; with MDA-MB-231 breast, 94.1%; with RXF 393 renal, 101%; in the experiment with SF-268 CNS, 104%. For the same compound, the growth with SF-295 CNS is 111%; in the experiment with SF-539 CNS, 101%; in the experiment with UACC-257 melanoma, 99.4%; in the experiment with M14 melanoma it was 99.6%.
For the compound `CC(=O)C1CCC2C3CC(C)=C4CC(O)CCC4(C)C3CCC12C` (stereo not drawn), the growth in the experiment with NCI-H23 lung is 99.5%; in the experiment on NCI-H226 lung it was 93.4%; in the experiment with NCI-H322M lung, 103%; in the experiment on HOP-62 NSCLC, 124%; in the experiment on NCI-H460 lung, 109%; in the experiment with HOP-92 NSCLC, 102%. Further, the growth in the experiment on A549/ATCC NSCLC was 99.6%; in the experiment on 786-0 renal it was 94.3%; in the experiment on DU-145 prostate it was 119%; in the experiment on K-562 leukemia it was 86.1%; with MDA-MB-231 breast it was 101%; in the experiment on RXF 393 renal it was 111%. The growth was 102% with SF-268 CNS; 113% in the experiment on SF-295 CNS; 90.7% with SF-539 CNS; 117% in the experiment with UACC-257 melanoma; 98.1% with M14 melanoma.
Take `O=C(Nc1cccc(-n2ccc3c(NC(=O)c4ccccc4)nccc32)c1)c1ccc(Cl)c(Cl)c1`: the growth in the experiment with NCI-H23 lung is -31.3% (active); in the experiment on NCI-H226 lung it was 31.1%; in the experiment on NCI-H322M lung it was -61.6% (active); in the experiment on HOP-62 NSCLC it was -82.2% (active); in the experiment on NCI-H460 lung, -67.8% (active); in the experiment with HOP-92 NSCLC, -31.9% (active). In addition, the growth in the experiment on 786-0 renal was -93% (active); in the experiment with COLO 205 colon, -27.7% (active); in the experiment on DU-145 prostate, -73.3% (active); in the experiment with MALME-3M melanoma it was -56% (active); in the experiment on MDA-MB-231 breast it was -53.9% (active); in the experiment with RXF 393 renal it was -92.7% (active). The growth in the experiment on SF-268 CNS was -55% (active); with SF-295 CNS, -69.8% (active); in the experiment on SF-539 CNS, -71.2% (active); in the experiment on M14 melanoma, -83.4% (active).
With `COc1cc(OC)c(C(=O)/C=C/c2cccc(OC(C)=O)c2)cc1CC=C(C)C`, the growth in the experiment with NCI-H23 lung was 72.2%; in the experiment with NCI-H226 lung it was 69.6%; in the experiment on NCI-H322M lung, 98.9%; with HOP-62 NSCLC, 114%; in the experiment with NCI-H460 lung, 89.4%; with HOP-92 NSCLC, 56.5%. Besides, the growth in the experiment on 786-0 renal was 91.4%; in the experiment with COLO 205 colon, 111%; in the experiment with DU-145 prostate, 69.2%; in the experiment on K-562 leukemia it was 16.5%; in the experiment with MALME-3M melanoma, 122%; in the experiment on MDA-MB-231 breast, 77.6%. The growth in the experiment with SF-268 CNS was 70.4%; with SF-295 CNS it was 97.7%; in the experiment with SF-539 CNS, 90.6%; in the experiment with M14 melanoma, 87.6%.
As to `O=C1c2cccc3cccc(c23)C(=O)N1CCCCCCCCCCN1C(=O)c2cccc3cccc(c23)C1=O`, the growth in the experiment on NCI-H23 lung is 112%; in the experiment on NCI-H226 lung it was 96.4%; in the experiment on NCI-H322M lung, 111%; with HOP-62 NSCLC, 104%; in the experiment on NCI-H460 lung it was 102%; in the experiment with HOP-92 NSCLC it was 108%. Moreover, the growth was 109% in the experiment with 786-0 renal; 119% in the experiment with COLO 205 colon; 123% in the experiment with DU-145 prostate; 103% with K-562 leukemia; 113% in the experiment on MALME-3M melanoma; 108% in the experiment on MDA-MB-231 breast. Besides, the growth is 96.6% in the experiment with RXF 393 renal; 100% with SF-268 CNS; 95.3% in the experiment on SF-295 CNS; 102% in the experiment with SF-539 CNS; 119% with M14 melanoma.

Values taken from PubChem BioAssay (NCI).
